An excerpt weighted towards active compounds, which were near 1.2% of everything screened.
TcdB inh: inhibitors of Clostridioides difficile toxin B glycohydrolase | P18177 | TcdB glycohydrolase enzymatic assay, plate reader | inhibition, % at 9.99 µM | actives 0.24% (n = 350,000) | AID 652162; in the data active = inhibition above about 10%
FadD28 binding: inhibitors of Mycobacterium tuberculosis FadD28 bisubstrate binding. inhibition, % at 12.5 µM. actives 0.22% (n = 360,000). AID 588549. FadD28 bisubstrate probe binding, fluorescence polarization; in the data active = inhibition above about 8.5%, passing the limit was not always enough; inconclusive = no clear call, values can overlap the other calls
PrP UTR inh: suppresses PrP 5' UTR mRNA reporter expression | AID 488862 | cell-based PrP 5' UTR mRNA reporter, plate reader | inhibition, % (test concentration not listed) | actives 0.35% (n = 340,000); in the data active = inhibition above about 52%
Yp Topo-I inh: blocks Yersinia pestis topoisomerase I activity; activity, % at 10 µM; actives 0.064% (n = 360,000); Y. pestis Topo-I cleavage product accumulation, plate reader; in the data active = activity above about 50%, passing the limit was not always enough; inconclusive = no clear call, values can overlap the other calls
BioA inh: inhibitors of Mycobacterium tuberculosis BioA enzyme; purified M. tuberculosis BioA enzyme, plate reader; actives 0.096% (n = 360,000); AID 602481; inhibition, % at 9.99 µM; in the data active = inhibition above about 40%; inconclusive = no clear call, values can overlap the other calls
PfHsp40 rescue: restores yeast growth despite PfHsp40 toxicity; actives 0.68% (n = 340,000); S. cerevisiae expressing PfHsp40, growth rescue, ATP luminescence; AID 504582; growth rescue, % at 12.5 µM; in the data active = growth rescue above about 28%, passing the limit was not always enough; inconclusive = no clear call, values can overlap the other calls;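 also: yeast W303a lacking pdr1 and pdr3 grown in galactose medium; growth measured after three days at 30 °C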
A number is an active result; 0 = inactive; ? = inconclusive; - = not tested or not shown.

SMILES	TcdB inh	FadD28 binding	PrP UTR inh	Yp Topo-I inh	BioA inh	PfHsp40 rescue
CC/C(=N\Nc1ccc([N+](=O)[O-])cc1)c1ccccc1	-	0	0	0	-	429.9
Oc1ccccc1-c1cc(-c2cccc(F)c2)n[nH]1	-	0	0	0	0	193
COc1ccc(OC2C(=O)N(Cc3ccc(F)cc3)C2c2cc(OC)c(OC)c(OC)c2)cc1 (stereo not given)	-	0	0	0	-	0
C[C@@H]1CCCCO[C@@H](CN(C)Cc2ccncc2)[C@H](C)CN([C@@H](C)CO)C(=O)c2cc(NC(=O)c3ccccc3)ccc2O1	0	-	-	-	0	-
Cc1ccc(S(=O)(=O)NCC2CCC(C(=O)NCc3ccc4c(c3)OCO4)CC2)cc1 (stereo not given)	0	0	0	0	0	0
CC1Oc2cc3oc4c(O)c(O)ccc4c(=O)c3c(O)c2C1(C)C (stereo not given)	-	0	0	0	0	335
Nc1ccc2ccccc2c1[N+](=O)[O-]	0	0	0	0	-	0
CCOC(=O)c1nnn(CC(=O)Nc2cccc(OC)c2)c1C(=O)OCC	-	0	0	0	0	0
O=[N+]([O-])c1ccc(N=Nc2ncc[nH]2)cc1	0	0	0	0	0	85
CN(C)c1ccc(C=c2c3cc(O)ccc3n3c2cc(-c2ccccc2)[n+]3C)cc1	0	0	0	0	-	295
CCCNC(=O)C[C@H]1CC[C@@H]2[C@H](COc3ccc(NC(=O)c4ccc(Cl)cc4)cc3C(=O)N2C)O1	15.3	-	-	-	0	-
CC(C)(C)c1csc(NC(=O)Cn2c(=O)oc3ccccc32)n1	-	11	0	0	0	0
O=[N+]([O-])c1cc(Cc2ccccc2)cc(C=Nc2ccc(N3CCOCC3)cc2)c1O	-	0	0	0	-	274.5
CN(C)CCOc1ccc(-c2c(-c3ccsc3)sc3ccccc23)cc1	0	0	0	0	0	91
C[C@H](CO)N1C[C@H](C)[C@H](CN(C)S(=O)(=O)c2ccc(Cl)cc2)Oc2ccc(NC(=O)Nc3cccc4ccccc34)cc2C1=O	0	-	-	-	0	-
O=C1NN(c2ccc(Cl)c(Cl)c2)C(=O)/C1=C/c1ccc(-c2ccccc2C(=O)O)o1	0	13	0	0	0	0
CC1=NN(C(N)=S)C(=O)C1N=Nc1cccc(Cl)c1C (stereo not given)	0	0	0	0	0	104
O=C(C[n+]1cccc(Br)c1)c1ccc(-c2ccccc2)cc1	0	0	0	0	0	54
Cc1ccc(-c2csc(NC(=O)c3ccccc3F)c2C(=O)O)cc1	0	0	0	0	-	34
CCc1noc(C)c1C(=O)Nc1cc(S(=O)(=O)N2CCCCC2)ccc1N(C)C	0	0	0	0	0	0
CCC(=O)Nc1ccc2c(c1)OC[C@@H](C)N(C(=O)C1CCC1)C[C@H](C)[C@@H](OC)CN(C)C2=O	0	-	-	-	0	-
COc1ccc(-c2sc3ccccc3c2-c2ccc(OCCN(C)C)cc2)cc1	0	0	0	0	0	0
O=C(c1ccc2c(c1)OCO2)N1CCN(c2ccc(Cl)cc2)CC1	-	0	0	0	-	0
COc1cccc(CN(C)C[C@@H]2OCc3cn(nn3)CCCC(=O)N([C@H](C)CO)C[C@H]2C)c1	0	-	-	-	0	-
O=C(NCC1(c2ccccc2)CCCC1)C1(c2ccccc2)CCCC1	-	0	0	68	-	0
SMILES	TcdB inh	FadD28 binding	PrP UTR inh	Yp Topo-I inh	BioA inh	PfHsp40 rescue
C[C@H](CO)N1C[C@H](C)[C@H](CN(C)S(=O)(=O)c2ccccc2)Oc2ccc(N(C)C)cc2C1=O	0	-	-	-	0	-
C[C@@H]1CN([C@H](C)CO)C(=O)Cc2cc(NC(=O)Nc3ccccc3)ccc2O[C@H]1CN(C)C(=O)Nc1cccc2ccccc12	0	-	-	-	0	-
C[C@H](CO)N1C[C@H](C)[C@@H](CN(C)Cc2ccncc2)Oc2cc(-c3cccnc3)ccc2S1(=O)=O	0	-	-	-	0	-
CN(C)S(=O)(=O)Oc1cccc(C(=O)Nc2ccccc2Cl)c1	-	0	0	0	0	0
CC1CCC/C(=C\c2ccc(O)cc2)C1=O (stereo not given)	37	0	0	0	0	0
C[C@H]1CN([C@@H](C)CO)C(=O)c2cccc(NS(=O)(=O)c3cn(C)cn3)c2O[C@@H]1CN(C)C	0	-	-	-	0	-
S=C1SCN(Cc2cccnc2)CN1Cc1cccnc1	0	0	0	0	-	309
Cc1cc(C)n(-c2ccc(N3CCOCC3)nn2)n1	-	0	0	0	0	36
C[C@@H](NC(=O)C[C@@H]1C=C[C@H](NC(=O)Nc2ccc3c(c2)OCO3)[C@H](CO)O1)c1ccccc1	0	-	-	-	0	-
C[C@@H]1CN([C@@H](C)CO)C(=O)c2cc(NC(=O)Cc3ccccc3)ccc2O[C@@H]1CN(C)C(=O)Nc1ccc(C(F)(F)F)cc1	0	-	-	-	0	-
O=C1O[C@H](c2ccccc2)[C@H](c2ccccc2)N2[C@H]1[C@@H](C(=O)Nc1nc3ccccc3s1)[C@]1(C(=O)Nc3ccc(C#CCCO)cc31)[C@H]2c1ccc(OCCO)cc1	0	-	-	-	0	-
Cc1ccsc1S(=O)(=O)N1CCCC(CCC(=O)NCc2ccccc2F)C1 (stereo not given)	0	0	0	0	-	0
COc1ccccc1N=Nc1ccc(O)c2ncccc12	0	0	0	0	0	0
Nc1c(C(=O)NCC2CCCO2)sc2nc3c(c(-c4ccco4)c12)CC/C3=C\c1ccco1 (stereo not given)	0	14	0	0	0	0
C[C@H]1CN([C@@H](C)CO)C(=O)c2cccc(NS(=O)(=O)c3cn(C)cn3)c2O[C@@H]1CN(C)Cc1ccc(C(=O)Nc2ccccc2N)cc1	0	-	-	-	-	-
Cc1ccc(C(=O)Nc2nc(-c3ccccn3)cs2)s1	0	0	0	0	0	58.9
Cc1sc2c(c1C)C(O)=C(C(=O)Nc1ccccc1)S(=O)(=O)N2C	0	0	0	0	-	153
CC1(C)c2ccccc2-n2c1cc1oc(=O)cc(O)c1c2=O	0	0	0	0	0	60
Brc1ccc(Cn2c(-c3ccc(Br)o3)nc3ccccc32)o1	-	0	0	0	-	56
CCc1ccc(Nc2cc(=O)n(C3CCCCC3)c(=O)[nH]2)cc1	-	0	0	0	0	0
CC(=O)c1c(C)[nH]c(C(=O)OCC(=O)Nc2cc(S(=O)(=O)N3CCCC3)ccc2Cl)c1C	-	0	0	0	0	0
Cc1nn(-c2cccc(C(F)(F)F)c2)c(Cl)c1/C=N/Nc1cccc(C(=O)O)c1	0	?	0	0	-	0
CS(=O)(=O)/C(C#N)=C/c1cccn1S(=O)(=O)c1ccccc1	0	0	0	0	0	0
O=C(C[C@H]1CC[C@H]2[C@@H](COC[C@@H](O)CN2S(=O)(=O)c2ccc(Oc3ccccc3)cc2)O1)NCCN1CCCCC1	0	-	-	-	0	-
CCCCCCCCCCCCC/C=C/[C@@H](O)[C@@H](N)CO	0	33	0	0	0	0
O=C(COC(=O)c1ccc([N+](=O)[O-])o1)Nc1ccc2c(c1)OCO2	0	0	0	0	0	67
C[C@@H]1CN([C@H](C)CO)S(=O)(=O)c2ccc(C#Cc3ccncc3)cc2O[C@H]1CN(C)C	0	-	-	-	0	-
C/C(=N\NC(=O)COc1ccc([N+](=O)[O-])cc1)c1ccco1	0	0	0	0	0	0
